SW480 rerep: induces DNA re-replication in SW480 colon adenocarcinoma cells. actives 1.8% (n = 340,000). SW480 DNA re-replication, Hoechst DNA content imaging, 48 h. Potency, µM (titrated, usually from 46.1 µM), inactives show at the top dose re-replication activation, most hits filed as activators; note: % of control where 0% means no effect; nearly all actives have a fitted effect of over 55% in size
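Compounds, transferred as 23 nL by pin tool, were incubated with cells for 48 hr; DNA content per nucleus was then quantified by Hoechst staining and fluorescence plate imaging.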
12-LOX inh: ALOX12 (human) lipoxygenase inhibition | Potency, µM (series often up to 108 µM), for inactives: at the highest dose activity change, negative = inhibition, actives largely listed as inhibitors | actives 1.1% (n = 580,000) | purified 12hLO, xylenol orange hydroperoxide absorbance | P18054; note: % is set by controls: 0 for no effect and ±100 for the full control effect
Target sequence (P18054 whole entry, looked up): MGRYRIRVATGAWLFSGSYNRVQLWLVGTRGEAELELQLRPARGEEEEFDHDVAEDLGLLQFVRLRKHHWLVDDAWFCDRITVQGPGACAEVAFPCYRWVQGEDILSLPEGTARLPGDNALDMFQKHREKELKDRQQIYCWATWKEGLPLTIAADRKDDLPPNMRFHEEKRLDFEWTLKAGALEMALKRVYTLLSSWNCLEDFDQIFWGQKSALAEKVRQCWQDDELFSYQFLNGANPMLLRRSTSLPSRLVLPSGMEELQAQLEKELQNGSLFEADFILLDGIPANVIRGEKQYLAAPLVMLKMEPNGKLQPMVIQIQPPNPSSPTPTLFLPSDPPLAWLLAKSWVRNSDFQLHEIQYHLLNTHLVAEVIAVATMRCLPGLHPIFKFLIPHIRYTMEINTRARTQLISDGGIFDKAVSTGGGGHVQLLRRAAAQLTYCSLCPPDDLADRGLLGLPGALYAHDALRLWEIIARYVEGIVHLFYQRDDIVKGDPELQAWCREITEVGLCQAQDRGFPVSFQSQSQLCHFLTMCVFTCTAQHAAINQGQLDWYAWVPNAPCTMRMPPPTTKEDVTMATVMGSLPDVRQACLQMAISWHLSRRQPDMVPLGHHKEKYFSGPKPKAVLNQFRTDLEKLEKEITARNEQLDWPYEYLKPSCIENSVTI
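Purified human 12hLO (150 nM final) in 25 mM Hepes, 0.01% Triton X-100, pH 7.0 was preincubated 15 min at room temperature with compound. Then 40 uM arachidonic acid was added, 30 min. Hydroperoxide was read by Fe-XO absorbance ratio 573/405 nm.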
KB-V1 MDR tox: kills drug-selected multidrug resistant KB-V1 cells. KB-V1 MDR cells viability, CellTiter-Glo, 72 h. Potency, µM (titrated, usually from 46.1 µM), most hits filed as cytotoxic. actives 3.4% (n = 400,000); note: % is set by controls: 0 for no effect and ±100 for the full control effect; nearly all actives have a fitted effect of over 60% in size
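Cells of the MDR subline KB-V1 are plated, dosed with compound at multiple concentrations, and incubated 72 h at 37 degrees C; CellTiter-Glo is then added and luminescence read after 10 min.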
PINK1 expr mod: modulators of PINK1 expression; PINK1 immunofluorescence, high-content cytometry, 24 h; Potency, µM (doses to about 76.6 µM), without a hit: top-dose activation (PINK1 increase), hits mostly activators; actives 0.2% (n = 410,000); AID 624263; active = well fitted activation curve with a large enough effect; inconclusive = small, poorly fitted or top-dose-only effect; cell line not stated here; note: % of control where 0% means no effect; nearly all actives have a fitted effect of over 65% in size
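Fluorescence from anti-PINK1 antibody, together with nuclear and cell stains, was scanned on a laser-scanning cytometer. Before staining, stable-line cells were incubated 24 hours with compounds at 5 concentrations; primary antibody 12 h at 10 degrees C.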
MCF10A rereplic: induces DNA re-replication in MCF 10a normal breast cells; AID 624296; MCF 10A DNA re-replication, Hoechst nuclear intensity, 48 h; Potency, µM (titrated, usually from 46.1 µM), for inactives: top-dose activity, positive = re-replication, hits mostly activators; actives 2.9% (n = 350,000); note: % of control where 0% means no effect; nearly all actives have a fitted effect of over 50% in size
KB-3-1 tox: KB-3-1 parental cell cytotoxicity | KB-3-1 viability, CellTiter-Glo ATP luminescence, 72 h | Potency, µM (highest dose often 46.1 µM), actives largely listed as cytotoxic | actives 1.4% (n = 400,000); note: % is set by controls: 0 for no effect and ±100 for the full control effect; nearly all actives have a fitted effect of over 60% in size
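Here the drug-naive KB-3-1 line serves as comparator for MDR sub-line selectivity; cells received compound titrations, 72 h at 37 °C, then CellTiter-Glo readout.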
Active calls of the source: *; [ ] = dose if it differs, or a comment. Most compounds without a hit are left out; they make up all but 5.8% or so of the library. Unless noted, calls come from the whole dose curve; as a rule, active = well fitted curve in the direction sought with a large enough effect; inconclusive = small, poorly fitted or top-dose-only effect, or another doubt; inactive = no such curve, though single readings can be large; an effect the other way counts as inactive or inconclusive. Potency is the fitted concentration of half-maximal effect.

Cc1nc2ccccc2n1CC(=O)N/N=C\C=C\c1ccccc1 was read as SW480 rerep -2%, 12-LOX inh -17%, KB-V1 MDR tox 21µM*, PINK1 expr mod -2%, MCF10A rereplic 3% and KB-3-1 tox inactive.
Cc1ccc(-c2cc(C(=O)NCc3ccco3)c3ccccc3n2)cc1C was read as 12-LOX inh -8%.
Screening C/C(=N\NC(=O)c1nnn(-c2nonc2N)c1CN(C)c1ccccc1)c1ccccc1O returned SW480 rerep 3.3µM*, 12-LOX inh -1%, KB-V1 MDR tox inactive, PINK1 expr mod 0%, MCF10A rereplic inconclusive and KB-3-1 tox 6.5µM*.
Screening O=C(Nc1cnc(-c2ccccc2)nc1)c1ccc(C2SCCCS2)cc1 returned 12-LOX inh -32%.
For O=[N+]([O-])c1ccc(Cl)c(CN2CCCCCC2)c1 the results were SW480 rerep -5%, 12-LOX inh 0.56µM*, KB-V1 MDR tox inactive, PINK1 expr mod 0%, MCF10A rereplic inconclusive and KB-3-1 tox inactive.
`COc1ccc(OC)c(NS(=O)(=O)c2ccc(-c3cc(C)no3)s2)c1` gave 12-LOX inh -23%, KB-V1 MDR tox inconclusive, PINK1 expr mod 3% and KB-3-1 tox 4.6µM*.
CCOC(=O)N1CCN(c2nc3ccccc3n3cnnc23)CC1 was read as SW480 rerep 2%, 12-LOX inh -5%, KB-V1 MDR tox inactive, PINK1 expr mod 1%, MCF10A rereplic -1% and KB-3-1 tox inactive.
Screening CCCCn1nc(C(=O)Nc2ccc(C)cc2Br)c2ccccc2c1=O returned 12-LOX inh 11%.
Screening CCCCCCn1c(SCCC(C)C)nc2c1c(=O)[nH]c(=O)n2C returned 12-LOX inh 3%.
Screening COc1cc(C2C3CN(C)CC=C3C(C#N)=C(N)C2(C#N)C#N)ccc1OC(C)C (stereo unspecified) returned SW480 rerep -6%, 12-LOX inh -22%, KB-V1 MDR tox inactive, PINK1 expr mod 40µM*, MCF10A rereplic 1% and KB-3-1 tox inactive.
CC1(C)SC2c3ccccc3C(=O)N2[C@@H]1C(=O)NCc1ccc(F)cc1 (stereo partly specified) was read as 12-LOX inh 24%.
CC(=O)c1ccc(N2CCN(C(=O)c3noc4c3CCc3sccc3-4)CC2)cc1 was read as 12-LOX inh -14%.
Screening CCOc1ccc2nc(NCCNC(=S)NCCCN(C)C)c(C#N)cc2c1 returned SW480 rerep 16µM*, 12-LOX inh -20%, KB-V1 MDR tox inactive, PINK1 expr mod -1%, MCF10A rereplic 12µM* and KB-3-1 tox inactive.
Screening COc1nc2c(cc1CNC(=O)C(C)(C)OC)C(=O)N(CCc1ccccn1)C2 returned 12-LOX inh 38%.
Screening COC(=O)c1cccc(C(=O)NC2CCCN(CCCc3ccccc3)C2)c1 (stereo unspecified) returned 12-LOX inh -1%.
Cc1cccc(N(CC(=O)Nc2ccc(F)cc2)S(C)(=O)=O)c1 was read as SW480 rerep 6%, 12-LOX inh -26%, KB-V1 MDR tox 16µM*, PINK1 expr mod -4%, MCF10A rereplic -1% and KB-3-1 tox inactive.
For CN1C(C(=O)c2ccccc2)=C(OC(=O)c2ccc(Br)cc2)c2ccccc2S1(=O)=O the results were 12-LOX inh -3%, KB-V1 MDR tox inactive, PINK1 expr mod inconclusive and KB-3-1 tox inactive.
COc1cccc(Cn2c(-c3nonc3N)nc3ccccc32)c1 was read as SW480 rerep 4.6µM*, 12-LOX inh 0%, KB-V1 MDR tox 12µM*, PINK1 expr mod 4%, MCF10A rereplic 2.6µM* and KB-3-1 tox 2.9µM*.
Screening CCc1ccc(NC2=CC(=O)C(=O)c3ccccc32)cc1 returned SW480 rerep 7.3µM*, 12-LOX inh inconclusive, KB-V1 MDR tox 16µM*, PINK1 expr mod -2%, MCF10A rereplic 9.2µM* and KB-3-1 tox 18µM*.
For CSc1ccc(C(=O)C2CCCN(C(=O)c3ccc4c(c3)no[n+]4[O-])C2)cc1 (stereo unspecified) the results were SW480 rerep -3%, 12-LOX inh -4%, KB-V1 MDR tox inconclusive, PINK1 expr mod 0%, MCF10A rereplic 18µM* and KB-3-1 tox inactive.
Screening Cc1nn(CC(=O)N2c3ccccc3NC(=O)C2(C)C)c(C)c1[N+](=O)[O-] returned SW480 rerep 22%, 12-LOX inh 4%, KB-V1 MDR tox inactive, PINK1 expr mod 2%, MCF10A rereplic inconclusive and KB-3-1 tox inactive.
Screening Cc1ccc2nc(SCc3ccccc3)c(C=O)c(=O)n2c1 returned SW480 rerep -13%, 12-LOX inh -4%, KB-V1 MDR tox 8.2µM*, PINK1 expr mod 10%, MCF10A rereplic 1% and KB-3-1 tox inactive.
For CC/C=C/CCO the results were 12-LOX inh -1%[176 µM].
`COCCNC(=O)c1ccc(-c2nc(CS(=O)c3ccc(C)cc3)c(C)o2)cc1` (stereo unspecified) gave 12-LOX inh -79%.
Screening Cc1c(Cl)c(C(=O)Nc2sc3c(c2C#N)CCC3)nn1C returned 12-LOX inh -27%.
For CCCCCSc1nc2c(c(=O)[nH]c(=O)n2C)n1Cc1ccccc1Cl the results were 12-LOX inh 7%.
`CC(C)C(NC(=O)c1ccc([N+](=O)[O-])cc1)C(C)C` gave 12-LOX inh -24%.
For COc1cc(NC(=O)Cn2ncc(Cl)c(Cl)c2=O)c(C)cc1[N+](=O)[O-] the results were SW480 rerep inconclusive, 12-LOX inh 0%, KB-V1 MDR tox inactive, PINK1 expr mod -1%, MCF10A rereplic 3.7µM* and KB-3-1 tox inactive.
Screening CCC(=O)Nc1ccc(C(=O)OCc2ccc(Cl)c(Cl)c2)cc1 returned SW480 rerep -3%, 12-LOX inh -2%, KB-V1 MDR tox inconclusive, PINK1 expr mod 6%, MCF10A rereplic inconclusive and KB-3-1 tox inactive.
`COc1ccc(COc2cc(-c3cccc(OC)c3)nc3ccc(N)cc23)cc1` gave SW480 rerep 1.5µM*, 12-LOX inh -5%, KB-V1 MDR tox 5.8µM*, PINK1 expr mod 1%, MCF10A rereplic 0.73µM* and KB-3-1 tox inconclusive.
`O=C(Cc1ccc(Cl)cc1)Nc1ccc(-c2cc3ccccc3oc2=O)c(Cl)c1` gave SW480 rerep 7.3µM*, 12-LOX inh -8%, KB-V1 MDR tox 2.3µM*, PINK1 expr mod 6%, MCF10A rereplic 2.3µM* and KB-3-1 tox 1.3µM*.
For COc1ccc(/C(O)=C(\C#N)c2nc3ccccc3n2C)cc1OC the results were SW480 rerep -12%, 12-LOX inh 23%, KB-V1 MDR tox 5.8µM*, PINK1 expr mod 7%[38.3 µM], MCF10A rereplic 19% and KB-3-1 tox inactive.
Screening CC(C)Cn1c(SCC(=O)NC2CC2)nc2ccccc21 returned 12-LOX inh -1%, KB-V1 MDR tox inconclusive, PINK1 expr mod 1% and KB-3-1 tox inactive.

Screening results: PubChem BioAssay, National Center for Advancing Translational Sciences (NCATS)
